Screening results: PubChem BioAssay, National Center for Advancing Translational Sciences (NCATS)
An excerpt weighted towards active compounds, which were near 12% of everything screened.
Cycloheximide cs: affects cycloheximide protein synthesis inhibition readout, counter-screen. cell reporter, cycloheximide protein synthesis inhibition counterscreen. max response, %. hit rate 12% among 300,000; in the data active means max response mostly above about 13%, no sharp cut-off; inactive means mostly below about 14%; further: read at 38.3 µM for the half of the compounds with a filed dose; 0% is about no effect
Shiga inhibitor: inhibitors of Shiga toxin in Vero cells. Vero cells, Shiga toxin protein synthesis inhibition reporter. inhibition, % at 38.7 µM. hit rate 9.2% among 290,000; in the data active means inhibition mostly above about 28%, no sharp cut-off; inactive means mostly below about 43%; further: 0% is about no effect
LASV entry inh: blocks Lassa virus binding to or entry into cells; Lassa virus pseudotype entry inhibition, cell reporter; Potency, µM (highest dose often 37.9 µM), without a hit: at the top dose activity change, negative = inhibition, hits mostly inhibitors; hit rate 1.2% among 300,000; AID 540256; calls by dose curve; tested in HEK293 cells; further: potency means the concentration at half of the fitted maximal effect; on the % scale 0 is the no-effect control and ±100 the full control effect; nearly all actives have a fitted effect of over 50% in size
MARV entry inh: inhibitors of Marburg virus binding or cell entry | hit rate 1.8% among 300,000 | Potency, µM (highest dose often 37.8 µM), without a hit: top-dose activity change, negative = inhibition, usual class: inhibitors | Marburg virus pseudotyped entry inhibition, cell reporter; calls by dose curve; tested in HEK293 cells; further: potency means the concentration at half of the fitted maximal effect; on the % scale 0 is the no-effect control and ±100 the full control effect
* = called active by the depositor; [ ] = remark or other dose.

How did CCc1nc(SCC(=O)c2ccc(C)c(C)c2)n[nH]1 do in these assays?
Cycloheximide cs: 12.4; Shiga inhibitor: 70.5*; LASV entry inh: -1.0%; MARV entry inh: 7.5%

What do the screens show for `CCCCNC(=S)Nc1ccc(F)cc1`?
Cycloheximide cs: 0.4; Shiga inhibitor: 11.9; LASV entry inh: 4.0%; MARV entry inh: -23.4%

Results for CCCCCCN(C(=O)CCCCCN1C(=O)NC(c2cccc([N+](=O)[O-])c2)C(C(=O)OCc2ccccc2)=C1C)C(C(=O)NCCCC)c1ccc(OCC(=O)OC)c(C(=O)OC)c1 (stereo not given) ?
Cycloheximide cs: -6.2; Shiga inhibitor: 8.7

How did Cc1nc2ccc(C(=O)Nc3cccc([N+](=O)[O-])c3)cc2s1 do in these assays?
Cycloheximide cs: 29.7*; Shiga inhibitor: 101.1*; LASV entry inh: 0.0%; MARV entry inh: 13.0%[46.1 µM]

How did N#CCCN(C(=O)COC(=O)c1ccc(CNS(=O)(=O)c2ccc(F)c(Cl)c2)cc1)c1ccc(F)cc1 do in these assays?
Cycloheximide cs: 4.0; Shiga inhibitor: -7.5; LASV entry inh: inconclusive; MARV entry inh: inconclusive

What do the screens show for `Cc1cc(NC(=O)CC2CCCC2)ccc1Br`?
Cycloheximide cs: 26.3*; Shiga inhibitor: 62.5*; LASV entry inh: inconclusive; MARV entry inh: inconclusive

Results for O[C@H](c1ccc(F)cc1)[C@H](c1ccccc1)N1CCOCC1 ?
MARV entry inh: 9.5%

Results for Cc1ccc(NC(=O)Nc2ccc(F)c(Cl)c2)cc1 ?
Cycloheximide cs: 30.5*; Shiga inhibitor: 81.6*; LASV entry inh: 1.0%[46.1 µM]; MARV entry inh: inconclusive

Results for O=C(O)c1ccc(/C=N/N2CCN(c3ccccc3)CC2)cc1 ?
Cycloheximide cs: 33.6*; Shiga inhibitor: 87.7*

Results for N#Cc1c(/N=C/c2ccc(-c3ccccc3C(=O)O)o2)sc2c1CCCC2 ?
Cycloheximide cs: 60.0*; Shiga inhibitor: 111.4*; LASV entry inh: 10.3%; MARV entry inh: inconclusive

Results for COc1ccc(NC(=O)c2csc(Cc3ccccc3)n2)cc1 ?
Cycloheximide cs: 43.4*; Shiga inhibitor: 74.2; LASV entry inh: inconclusive; MARV entry inh: inconclusive

Results for CCOC(=O)Nc1nc(C)c(C(=O)c2ccc(Cl)cc2)s1 ?
Cycloheximide cs: 0.8; Shiga inhibitor: -7.7; LASV entry inh: 1.7%; MARV entry inh: -11.1%

Results for COc1cccc(CNc2ccc([N+](=O)[O-])cc2Cl)c1O ?
Cycloheximide cs: 38.9*; Shiga inhibitor: 44.2

Results for Cc1ccc(OCc2cc(C(=O)NC(C)Cc3cccnc3)no2)cc1C (stereo not given) ?
Cycloheximide cs: 34.6*; Shiga inhibitor: 98.3*

How did Cc1ccnn1CCC(=O)N1CCCC(CCC(=O)N2CCN(c3ccccn3)CC2)C1 (stereo not given) do in these assays?
Cycloheximide cs: -2.9; Shiga inhibitor: -1.4; LASV entry inh: -16.9%[46.1 µM]; MARV entry inh: -27.2%[46.1 µM]

Results for CC1(c2ccccc2)CC(c2ccccc2)=Nc2ccccc2N1 (stereo not given) ?
Cycloheximide cs: 57.5*; Shiga inhibitor: 90.9*; LASV entry inh: 28.7%; MARV entry inh: -9.1%[14.2 µM]

What do the screens show for `COCCCNC(=S)N1CCN(c2nc3ccccc3s2)CC1`?
Cycloheximide cs: 13.7*; Shiga inhibitor: 20.6; MARV entry inh: 0.7%[46.1 µM]

What do the screens show for `Cc1cc(OCCN2CCOCC2)ccc1[N+](=O)[O-]`?
Cycloheximide cs: 10.1; Shiga inhibitor: 16.9; LASV entry inh: 4.2%; MARV entry inh: 15.8%

What do the screens show for `Nc1c(C(=O)N2CCCC2)sc2nc3c(cc12)CCCCCC3`?
Cycloheximide cs: 44.0*; Shiga inhibitor: 102.8*; LASV entry inh: inconclusive; MARV entry inh: inconclusive

Results for COc1ccc(C(=O)Nc2ccc(Cn3ccnc3)cc2)cc1OC ?
Cycloheximide cs: 13.0*; Shiga inhibitor: 21.3*; LASV entry inh: 15.9%[46.1 µM]; MARV entry inh: -0.5%[46.1 µM]

Results for O=S(=O)(NCc1ccccn1)c1ccc2c(c1)OCCO2 ?
Cycloheximide cs: -0.9; Shiga inhibitor: -8.0; LASV entry inh: 13.9%; MARV entry inh: -1.1%

What do the screens show for `COc1ccc(-n2nc(C(=O)NCC(=O)N3CCN(Cc4ccccc4)CC3)c3ccccc3c2=O)cc1OC`?
Cycloheximide cs: -4.3; Shiga inhibitor: -7.7; LASV entry inh: -6.3%[46.1 µM]; MARV entry inh: inconclusive

How did CCOC(=O)c1sc(Nc2ccc(C)cc2C)nc1C do in these assays?
Cycloheximide cs: 17.6*; Shiga inhibitor: 19.3; LASV entry inh: -10.9%; MARV entry inh: inconclusive

How did O=C(Nc1ccc(S(=O)(=O)NCc2ccco2)cc1)c1ccc2ccccc2n1 do in these assays?
Cycloheximide cs: 88.9*; Shiga inhibitor: 50.7*; LASV entry inh: 2.0%; MARV entry inh: inconclusive

How did COc1ccc(N2CCN(C(=O)CSc3ccc(C)cc3)CC2)cc1 do in these assays?
Cycloheximide cs: -5.1; Shiga inhibitor: -16.7; LASV entry inh: 13.6%; MARV entry inh: 19.9%[14.2 µM]

Results for Brc1ccc(-c2csc(N3CCOCC3)n2)cc1 ?
Cycloheximide cs: 62.6*; Shiga inhibitor: 136.2*

How did CC(C)(C)c1ccc(C(=O)Nc2ccc(N3CCOCC3)cc2)cc1 do in these assays?
Cycloheximide cs: -2.3; Shiga inhibitor: -5.9; LASV entry inh: -28.3%; MARV entry inh: inconclusive

What do the screens show for `CCOC(=O)c1cc2occc2n1CC(=O)Nc1ccc(OC)cc1OC`?
Cycloheximide cs: 14.8; Shiga inhibitor: -4.0; LASV entry inh: -1.1%; MARV entry inh: -16.4%
